The supplement of paper PMC6555819

Tests used:
Test in all cases: PBM binding z-score (relative to random genomic background probes); higher = stronger binding; sequences stand for … in GC…GCGATTGACAGCGTAGAATGAAGG
[1] = tested on: FXR:RXRa (NR concentration 270 nM, RXRa partner concentration 90 nM)
Method in brief: (§1)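 Probes were double-stranded and carried 34-nt variable regions with direct-repeat seeds, single-nucleotide variants, half-site ablations and random human genomic background sequences, printed on custom Agilent 4×180K protein-binding microarrays. Arrays were incubated 1 h with ligand-free nuclear receptor dimers in PBS pH 7.4, 2% milk, 0.02% Triton X-100, 1 mM DTT, 0.2 mg/mL BSA and 0.4 mg/ml salmon testes DNA. Antibodies against each partner (one per run) detected binding, and scanned fluorescence was regression-normalized. Binding z-scores use the random background probes as reference.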

[2] = tested on: LXRa:RXRa (NR concentration 270 nM, RXRa partner concentration 90 nM)
Method in brief: as §1

[3] = tested on: LXRa homodimer (NR concentration 270 nM)
Method in brief: as §1

[4] = tested on: LXRb:RXRa (NR concentration 270 nM, RXRa partner concentration 90 nM)
Method in brief: as §1

[5] = tested on: LXRb homodimer (NR concentration 270 nM)
Method in brief: as §1

[6] = tested on: PPARa:RXRa (NR concentration 270 nM, RXRa partner concentration 90 nM)
Method in brief: as §1

[7] = tested on: PPARg:RXRa (NR concentration 180 nM, RXRa partner concentration 90 nM)
Method in brief: as §1

[8] = tested on: PPARg:RXRa 270nM:90nM, anti-RXR (NR concentration 270 nM, RXRa partner concentration 90 nM)
Method in brief: as §1

[9] = tested on: PPARg:RXRa 30nM:10nM, anti-RXR (NR concentration 30 nM, RXRa partner concentration 10 nM)
Method in brief: as §1

[10] = tested on: PPARg:RXRa 90nM:30nM, anti-RXR (NR concentration 90 nM, RXRa partner concentration 30 nM)
Method in brief: as §1

Sequence	PBM binding z-score [1]	PBM binding z-score [2]	PBM binding z-score [3]	PBM binding z-score [4]	PBM binding z-score [5]	PBM binding z-score [6]	PBM binding z-score [7]	PBM binding z-score [8]	PBM binding z-score [9]	PBM binding z-score [10]
ACAGACAGGTGACGAAGGTAACTCAGGCTATCAT	-0.34	-0.14	-0.233	-0.231	-0.858	0.582	0.955	0.489	-0.242	0.424
CCTAGTTGGTCCGGAGGTCACACACCGGATATGA	3.5	3.34	2.47	3.37	0.577	3.61	2.4	3.54	1.51	3.05
ATCGAAAGGTCGAGGTGATTATAGAGAAAGGGAA	4.57	3.62	0.192	2.64	0.41	4.56	3.24	3.59	1.31	2.75
CAAACTAGGTCAGAACAGGACAGTGAAGGATGAT	1.81	1.26	0.299	0.616	0.235	3.34	5.81	4.56	2.45	3.64
CAAACTAGGTCACAGAGGTCAAATTCCGTGCGTA	7.61	6.88	8.33	6.71	3.6	6.59	10.5	8.65	7.13	8.61
CATACAGGGTCAGCTAGGCCAGAGAAGGGACGGC	4.68	2.97	-0.0685	2.27	0.339	4.4	3.38	3.06	0.62	1.82
AGTCGAAGTTCAGGACGAGGTAACGTAAAGCACG	1.05	1.05	-0.0607	0.485	-0.831	1.49	1.27	1.11	0.224	0.868
AGTCAAAGTTCACCAGGTAACGTAAGATTCAGCT	6.31	5.59	3.52	3.85	1.05	5.19	6.96	6.68	3.83	6.1
TCATATAGTTAAAAGGTGAAAGTCGGTGTGGTAA	1.74	1.98	0.272	1.98	0.21	3.42	3.17	5.23	5.04	5.39
GCTCGGATGACAAGGTCAGAGCTTTGTCCGTAGA	0.982	1.15	-0.396	0.805	-1.32	1.93	0.116	0.444	-0.707	-0.161
CCTACTGCGCCAAGGTCATTGATCAGTCAAAGCA	3.5	3.48	2.13	3.52	0.86	3.75	0.507	1.59	-0.0931	0.819
